Experimental data taken from the supplement of paper PMC6555819.

Columns and labels:
Assay in all cases: PBM binding z-score (relative to random genomic background probes); higher = stronger binding; sequences stand for … in GC…GCGATTGACAGCGTAGAATGAAGG
[1] = test system: FXR:RXRa (NR concentration 270 nM, RXRa partner concentration 90 nM)
Outline: (§1)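 On custom Agilent 4×180K arrays, double-stranded probes with 34-nt variable regions carried direct-repeat seeds, single-nucleotide variants, half-site ablations or random human genomic background. Ligand-free nuclear receptor dimers were applied for 1 h, and binding was read with antibodies against each partner (one per run). Binding z-scores come from regression-normalized fluorescence, with the random background probes as reference.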

[2] = test system: LXRa:RXRa (NR concentration 270 nM, RXRa partner concentration 90 nM)
Outline: as §1

[3] = test system: LXRa homodimer (NR concentration 270 nM)
Outline: as §1

[4] = test system: LXRb:RXRa (NR concentration 270 nM, RXRa partner concentration 90 nM)
Outline: as §1

[5] = test system: LXRb homodimer (NR concentration 270 nM)
Outline: as §1

[6] = test system: PPARa:RXRa (NR concentration 270 nM, RXRa partner concentration 90 nM)
Outline: as §1

[7] = test system: PPARg:RXRa (NR concentration 180 nM, RXRa partner concentration 90 nM)
Outline: as §1

[8] = test system: PPARg:RXRa 270nM:90nM, anti-RXR (NR concentration 270 nM, RXRa partner concentration 90 nM)
Outline: as §1

[9] = test system: PPARg:RXRa 30nM:10nM, anti-RXR (NR concentration 30 nM, RXRa partner concentration 10 nM)
Outline: as §1

[10] = test system: PPARg:RXRa 90nM:30nM, anti-RXR (NR concentration 90 nM, RXRa partner concentration 30 nM)
Outline: as §1

[11] = test system: PPARg:RXRa DBDmut IVT, anti-RXR (DBD mutation: RXRa K156A/R161A, NR concentration 270 nM, RXRa partner concentration 90 nM)
Outline: as §1

[12] = test system: PPARg:RXRa IVT, anti-PPARg (NR concentration 270 nM, RXRa partner concentration 90 nM)
Outline: as §1

[13] = test system: PPARg DBDmut IVT, anti-PPARg (DBD mutation: PPARg1 K132A/R137A, NR concentration 270 nM)
Outline: as §1

[14] = test system: PPARg homodimer (NR concentration 180 nM)
Outline: as §1

[15] = test system: PXR:RXRa (NR concentration 270 nM, RXRa partner concentration 90 nM)
Outline: as §1

[16] = test system: PXR homodimer (NR concentration 270 nM)
Outline: as §1

[17] = test system: RARa:RXR (NR concentration 270 nM, RXRa partner concentration 90 nM)
Outline: as §1

[18] = test system: RARa homodimer (NR concentration 270 nM)
Outline: as §1

[19] = test system: RARb:RXRa (NR concentration 270 nM, RXRa partner concentration 90 nM)
Outline: as §1

Sequence	PBM binding z-score [1]	PBM binding z-score [2]	PBM binding z-score [3]	PBM binding z-score [4]	PBM binding z-score [5]	PBM binding z-score [6]	PBM binding z-score [7]	PBM binding z-score [8]	PBM binding z-score [9]	PBM binding z-score [10]	PBM binding z-score [11]	PBM binding z-score [12]	PBM binding z-score [13]	PBM binding z-score [14]	PBM binding z-score [15]	PBM binding z-score [16]	PBM binding z-score [17]	PBM binding z-score [18]	PBM binding z-score [19]
ATATTTAGGTTAGGGTCATTCAGAAAGTAGGGAA	4.69	4.1	1.88	4.8	3.1	5.27	6.6	5.63	3.17	5.27	5.81	5.68	3.04	4.04	4.34	2.43	4.64	4.29	3.73
CGAGCTAGGTCACCAGGACAGTGAAGAGGTTGGA	3.66	2.28	-0.245	1.56	-0.77	3.81	3.74	3.66	0.712	2.68	3.94	4.43	-1.08	1.48	1.35	-0.379	2.36	0.327	4.16
CGAACCAGGTCACCAGGACAGTGAAGAGGTTGGA	5.33	3.4	0.19	2.53	-0.432	4.96	6.6	5.66	2.44	4.73	5.49	6.38	0.103	2.28	2.81	0.0931	3.75	0.523	4.37
AGATGTAGGTTAGGGTCATTCAGAAAGTAGGGAA	5.03	3.88	1.53	4.56	2.05	5.24	7.27	6.27	3.83	5.81	5.84	6.36	2.37	3.93	4.39	3.03	5.13	3.23	3.39
CGAACTAGGTCAAAGGAGAGTGAAAGGCGACGTA	3.72	2.61	-0.0759	1.64	-0.486	5.05	8.9	7.8	7.23	8.14	8.02	7.99	0.59	0.681	1.1	-0.124	1.85	-0.114	3.65
CGAACTAGGTCATCAGGACAGTGAAGAGGTTGGA	4.1	2.56	0.124	1.44	-0.279	5	7.71	6.43	4.15	5.72	7.93	8.18	0.121	1.34	1.32	0.123	2.27	0.72	3.9
CGAACTTGGTCAAAGGACAGTGAAAGGCGACGTA	-0.082	-0.109	-0.799	-0.227	-0.688	1.25	3.15	4.34	2.21	4.07	0.58	1.75	-0.436	0.499	-0.152	-0.326	0.232	-0.498	1.83
CGAACTAGATCAAAGGACAGTGAAAGGCGACGTA	-0.658	-0.667	-0.396	-0.5	-0.637	1.77	3.32	4.89	2.76	4.58	1.68	1.44	-0.617	0.388	-0.456	-0.201	-0.579	0.383	0.915
CGAACTAGGCCAAAGGACAGTGAAAGGCGACGTA	-0.669	-0.893	-0.542	-0.756	-1.2	2.97	6.79	6.81	5.3	7.2	5.96	5.66	-0.194	0.351	-0.549	-0.424	-0.24	-0.451	1.33
CGAACTAGGTCACCAGGACAGTAAAGAGGTTGGA	4.28	2.44	0.233	1.93	0.13	5.1	9.15	7.03	4.73	6.51	8.12	8.87	5.2	2.63	1.66	0.231	2.62	0.29	4.12
ATATGTAGGTTAGGGTAATTCAGAAAGTAGGGAA	1.61	1.22	0.994	1.87	1.03	3.31	4.75	3.91	2.13	3.13	6.57	6.48	2.48	2.03	0.958	1.34	1.34	1.87	1.33
ATGTGTAGGTTAGGGTCATTCAGAAAGTAGGGAA	5.11	4.15	1.8	4.76	2.68	5.13	4.57	4.47	2.37	3.65	2.92	3.98	1.73	3.73	4.68	3.2	5.25	2.44	3.87
CGAACTAGGTCACCATGACAGTGAAGAGGTTGGA	3.62	1.88	-0.254	1.49	0.0449	4.95	8.32	6.55	4.64	6.23	7.11	8.4	1.33	1.97	1.4	-0.124	2.42	0.707	4.23
ATATGTTGGTTAGGGTCATTCAGAAAGTAGGGAA	4.81	4	1.67	4.72	2.36	4.86	3.15	3.69	1.7	2.88	1.44	2.45	1.7	3.53	4.44	2.69	4.96	2.67	3.2
CGAACTAGGTCACCAGGATAGTGAAGAGGTTGGA	4.03	2.47	0.115	1.87	-0.103	5.37	8.87	6.98	4.74	6.8	8.36	8.68	2.4	2.57	1.4	-0.0879	2.59	0.146	4.2
